For 63 molecules, cytotoxicity call results are on record in the antibiotic and cytotoxicity screens of Wong et al. (2023).

SMILES strings stand for the structures. Among all 39,000 compounds or so, about 3,300 (8.5%) were called active. The sample as a whole holds a higher share of actives than the screen did.

In this test the test system is HepG2. Kind of test: cytotoxicity call (relative viability < 0.9). Conditions: 10 µM.
With `OC[C@@H]1CCCN1`, the cytotoxicity call is “inactive”.
`Cc1noc(C)c1S(=O)(=O)Nc1ccc2c(c1)C(=O)N([C@H](C)CO)C[C@H](C)[C@@H](CN(C)C(=O)Nc1cccc3ccccc13)OCCCC[C@H](C)O2`: the cytotoxicity call was “active”.
As for `CCCNC(=O)c1cc2c(c(-c3cccc(-c4cc5ccccc5o4)c3)n1)[C@H](CCO)N(C(=O)NC(C)C)C2`, the cytotoxicity call is “inactive”.
Turning to `C[C@@H]1CN([C@H](C)CO)C(=O)Cc2cc(NS(=O)(=O)c3cccs3)ccc2O[C@H]1CN(C)CC1CC1`, the cytotoxicity call is “inactive”.
Next, `Cc1ccc(S(=O)(=O)N(C)C[C@@H]2Oc3ccc(N(C)C)cc3CC(=O)N([C@H](C)CO)C[C@H]2C)cc1`: “inactive”; `CC(C)(C)NC(=O)[C@@H]1C[C@@H]2CCCC[C@@H]2CN1C[C@@H](O)[C@H](Cc1ccccc1)NC(=O)[C@H](CC(N)=O)NC(=O)c1ccc2ccccc2n1`: “inactive”.
Then `C[C@@H]1CCCCO[C@@H](CN(C)Cc2ccc(Cl)c(Cl)c2)[C@@H](C)CN([C@H](C)CO)C(=O)c2cc(NC(=O)Nc3ccc(F)cc3)ccc2O1`, with “inactive”; and `C[C@@H]1CN([C@@H](C)CO)C(=O)c2cc(NC(=O)CCCN(C)C)ccc2O[C@@H]1CN(C)Cc1ccc(Oc2ccccc2)cc1`, with “active”.
Next, `CCCCCCCCNC(C)C(O)c1ccc(SC(C)C)cc1` (configuration not stated): “active”; `C[C@@H]1CN([C@H](C)CO)C(=O)Cc2cc(NS(=O)(=O)c3ccc(F)cc3)ccc2O[C@H]1CN(C)Cc1ccc(Cl)c(Cl)c1`: “active”; `C[C@H]1CN([C@@H](C)CO)C(=O)c2cc(NS(=O)(=O)c3ccc(F)cc3)ccc2O[C@@H]1CN(C)C(=O)Nc1ccc(C(F)(F)F)cc1`: “inactive”.
Regarding `COc1ccc(C)c2c1CCCC2=O`, the cytotoxicity call was “inactive”.
In the case of `O=C(C[C@H]1CC[C@H]2[C@@H](COC[C@@H](O)CN2S(=O)(=O)c2ccccc2)O1)NCc1ccc2c(c1)OCO2`, the cytotoxicity call was “inactive”.
Next, `O=C(Nc1ccc(Cl)cc1)Nc1ccc(Cl)c(Cl)c1`: “active”; `O=C(C[C@H]1CC[C@@H]2[C@H](COC[C@@H](O)CN2Cc2cccc(C(F)(F)F)c2)O1)NCCc1ccncc1`: “active”; `C[C@H](CO)N1C[C@H](C)[C@@H](CN(C)Cc2ccc(Cl)c(Cl)c2)Oc2ccc(NS(=O)(=O)c3ccc(Cl)cc3)cc2C1=O`: “active”.
`COc1ccc([C@H]([C@@H](O)Cc2ccccc2)N(C[C@H](/C=C/c2ccccc2)CC(=O)N(C)C)[C@@H](Cc2ccccc2)C(OC)OC)cc1`: the cytotoxicity call was “active”.
As for `C[C@@H]1CCCCO[C@@H](CN(C)Cc2ccncc2)[C@H](C)CN([C@@H](C)CO)C(=O)c2cc(NC(=O)C3CCCCC3)ccc2O1`, the cytotoxicity call is “inactive”.
`Cc1noc(C)c1S(=O)(=O)Nc1ccc2c(c1)C(=O)N([C@@H](C)CO)C[C@@H](C)[C@@H](CN(C)C)OCCCC[C@H](C)O2`: the cytotoxicity call is “inactive”.
Regarding `C[C@H](CO)N1C[C@H](C)[C@@H](CN(C)C(=O)Nc2ccnc(N3CCOCC3)c2)OCc2cnnn2CCCC1=O`, the cytotoxicity call was “inactive”.
Regarding `Cc1noc(C)c1NC(=O)N(C)C[C@@H]1OCCCC[C@@H](C)Oc2ccc(NC(=O)NC3CCCCC3)cc2C(=O)N([C@H](C)CO)C[C@@H]1C`, the cytotoxicity call is “inactive”.
Next, `Nc1nc(=O)c2c([nH]1)NC[C@H](CNc1ccc(C(=O)N[C@@H](CCC(=O)O)C(=O)O)cc1)N2C=O`: “inactive”.
Turning to `C[C@@H]1CN([C@H](C)CO)C(=O)c2cccc(NC(=O)C3CCCCC3)c2O[C@@H]1CN(C)Cc1ccc(Oc2ccccc2)cc1`, the cytotoxicity call is “inactive”.
Consider `COc1cccc(C#Cc2ccc3c(c2)O[C@@H](CN(C)C(=O)CN2CCOCC2)[C@H](C)CN([C@H](C)CO)S3(=O)=O)c1`, for which the cytotoxicity call is “inactive”.
On to `C[C@H]1CCCCO[C@H](CN(C)Cc2ccc(Cl)c(Cl)c2)[C@@H](C)CN([C@@H](C)CO)C(=O)c2cc(NC(=O)Cc3ccccc3)ccc2O1`, for which the cytotoxicity call is “active”.
Then `C[C@@H]1CN([C@@H](C)CO)C(=O)c2cc(NS(=O)(=O)c3ccc(Cl)cc3)ccc2O[C@@H](C)CCCCO[C@@H]1CN(C)Cc1ccccc1`, with “active”.
Next, `CCNC(=O)c1cc2c(c(-c3cccc(-c4cccc(F)c4)c3)n1)[C@H](CCO)N([S@@](=O)C(C)(C)C)C2`: “active”; `C[C@@H]1CN([C@@H](C)CO)C(=O)c2cc(NS(=O)(=O)c3cn(C)cn3)ccc2O[C@@H]1CN(C)C(=O)NC1CCCCC1`: “inactive”.
Then `COc1ccc(S(=O)(=O)N[C@@H]2CC[C@@H](CC(=O)N3CCC(Cc4ccccc4)CC3)O[C@@H]2CO)cc1`, with “inactive”; and `COc1ccc(S(=O)(=O)N(C)C[C@H]2OCCCC[C@H](C)Oc3ccc(NC(=O)Nc4cccc5ccccc45)cc3C(=O)N([C@H](C)CO)C[C@@H]2C)cc1`, with “inactive”; and `CN1C(=O)c2cc(NC(=O)C3CCOCC3)ccc2OC[C@H]2O[C@H](CC(=O)NCCc3ccncc3)CC[C@@H]21`, with “inactive”.
`NC(=O)C1CCN(C(=O)c2ccco2)CC1`: the cytotoxicity call was “inactive”.
With `O=C(O)CCn1ccnc1`, the cytotoxicity call is “inactive”.
As for `C[C@@H]1CN([C@@H](C)CO)C(=O)c2cc(C#Cc3cccnc3)cnc2O[C@@H]1CN(C)S(=O)(=O)c1ccccc1F`, the cytotoxicity call was “inactive”.
`CC(C)NC(=O)Nc1ccc2c(c1)C(=O)N([C@H](C)CO)C[C@H](C)[C@@H](CN(C)Cc1ccc(C(F)(F)F)cc1)OCCCC[C@@H](C)O2`: the cytotoxicity call is “inactive”.
Take `O=C(NCCCN1CCOCC1)[C@H]1[C@@H]2C=C[C@@]3(CN(Cc4cccs4)C(=O)[C@@H]13)O2`: the cytotoxicity call was “inactive”.
Turning to `COc1cccc(NC(=O)N[C@@H]2CC[C@H](CC(=O)N3CCN(C)CC3)O[C@H]2CO)c1`, the cytotoxicity call was “inactive”.
Then `O=C(C[C@H]1CC[C@H]2[C@@H](COC[C@H](O)CN2Cc2cc(F)ccc2F)O1)N[C@H]1CCN(Cc2ccccc2)C1`, with “inactive”; and `CS(=O)(=O)N1CCS(=O)(=O)[C@H]2CCN(CC3CC3)CC[C@@H]21`, with “inactive”; and `C[C@@H]1CCCCO[C@@H](CN(C)Cc2ccc(C(=O)Nc3ccccc3N)cc2)[C@@H](C)CN([C@H](C)CO)C(=O)c2cc(NC(=O)Cc3ccccc3)ccc2O1`, with “inactive”.
Consider `C[C@H]1CCCCO[C@H](CN(C)Cc2ccc(C(=O)Nc3ccccc3N)cc2)[C@@H](C)CN([C@@H](C)CO)C(=O)c2cc(N(C)C)ccc2O1`, for which the cytotoxicity call was “inactive”.
For `N#CCSc1n[nH]c(=O)[nH]c1=O`, the cytotoxicity call was “inactive”.
Regarding `COc1ccc(CN(C)C[C@H]2OCCCC[C@@H](C)Oc3ccc(NS(=O)(=O)c4ccc(OC)cc4)cc3C(=O)N([C@H](C)CO)C[C@H]2C)cc1`, the cytotoxicity call was “inactive”.
Take `C[C@@H]1CN([C@@H](C)CO)C(=O)c2cc(NC(=O)c3ccccc3)ccc2O[C@@H](C)CCCCO[C@H]1CN(C)Cc1ccc(C(F)(F)F)cc1`: the cytotoxicity call is “active”.
In the case of `O=C(C[C@H]1C=C[C@H](NC(=O)Cc2ccccn2)[C@H](CO)O1)NCCc1ccncc1`, the cytotoxicity call is “inactive”.
Next, `C[C@H](CO)N1C[C@H](C)[C@H](CN(C)C(=O)c2ccccc2)OCCCC[C@H](C)Oc2ccc(NC(=O)Cc3ccccc3)cc2C1=O`: “inactive”; `C[C@H]1CN([C@@H](C)CO)S(=O)(=O)c2ccc(C3=CCCC3)cc2O[C@@H]1CN(C)S(=O)(=O)c1cn(C)cn1`: “inactive”.
In the case of `C[C@H](CO)N1C[C@H](C)[C@H](CN(C)C(=O)Nc2ccccc2)Oc2ccc(NC(=O)CCN3CCOCC3)cc2CC1=O`, the cytotoxicity call is “inactive”.
As for `Nc1ncnc2c1ncn2[C@@H]1O[C@H](CO)[C@@H](O)[C@H]1O`, the cytotoxicity call was “inactive”.
For `CC(C)NC(=O)Nc1ccc2c(c1)C(=O)N([C@H](C)CO)C[C@H](C)[C@@H](CN(C)Cc1ccc(Oc3ccccc3)cc1)O2`, the cytotoxicity call was “inactive”.
`C[C@@H]1CN([C@@H](C)CO)C(=O)c2cccc(NC(=O)Nc3ccccc3)c2O[C@H]1CN(C)Cc1ccc(Oc2ccccc2)cc1`: the cytotoxicity call was “inactive”.
In the case of `O=c1c(O)c(-c2ccc(O)c(O)c2)oc2cc(O)cc(O)c12`, the cytotoxicity call was “inactive”.
With `C[C@@H]1CN([C@H](C)CO)C(=O)Cc2cc(NS(=O)(=O)c3cccs3)ccc2O[C@@H]1CN(C)CC1CC1`, the cytotoxicity call was “inactive”.
Then `CC(=O)O[C@H](C[C@H](O)[C@@](C)(CCC=C(C)C)O[C@H]1O[C@@H](CO)[C@@H](O)[C@@H](O)[C@@H]1O)/C(C)=C/COC[C@@H](O)[C@@H](O)[C@@H](O)[C@@H](O)CO`, with “inactive”; and `CO[C@@H]1CN(C)C(=O)c2cc(NC(=O)NC3CCCCC3)ccc2OC[C@H](C)N(CCc2ccccc2)C[C@@H]1C`, with “inactive”; and `CO[C@H]1O[C@H](CO)[C@@H](OC(=O)Nc2ccccc2-c2ccccc2)[C@H](OC(=O)Nc2ccccc2)[C@@H]1OC(=O)Nc1ccccc1`, with “active”.
With `COCc1cn(CC[C@H]2CC[C@@H](NC(=O)CCN3CCCCC3)[C@H](CO)O2)nn1`, the cytotoxicity call was “inactive”.
`C=CCC[C@@H](Cc1ccc(F)cc1)C(=O)OC[C@H](Cc1c[nH]c2ccccc12)NC(=O)[C@@H](CC=C)CC(=O)N[C@H](CO)Cc1ccccc1`: the cytotoxicity call was “inactive”.
For the molecule `C[C@H](CO)N1C[C@H](C)[C@H](CN(C)Cc2cccc3c2OCCCO3)OCc2cn(nn2)CCCC1=O`, the cytotoxicity call is “inactive”.
Then `COc1ccc(S(=O)(=O)Nc2ccc3c(c2)C(=O)N([C@H](C)CO)C[C@@H](C)[C@@H](CN(C)Cc2ccc(Cl)c(Cl)c2)OCCCC[C@H](C)O3)cc1`, with “inactive”; and `C[C@H]1CN([C@@H](C)CO)C(=O)Cc2cc(NC(=O)CCN3CCOCC3)ccc2O[C@H]1CN(C)S(=O)(=O)c1ccccc1`, with “inactive”.
Consider `C[C@H]1CN([C@@H](C)CO)S(=O)(=O)c2ccc(-c3cccc(C#N)c3)cc2O[C@H]1CN(C)C(=O)c1ccncc1`, for which the cytotoxicity call is “inactive”.
`Cc1noc(C)c1NC(=O)Nc1ccc2c(c1)C(=O)N([C@H](C)CO)C[C@H](C)[C@H](CN(C)Cc1ccc(C(=O)O)cc1)OCCCC[C@@H](C)O2`: the cytotoxicity call was “inactive”.
